F508del corr = CFTR F508del correction in bronchial cells; CFBE cells, YFP halide quenching; stimulated with forskolin plus potentiator P3; % fluorescence drop versus neutral controls; activity (quench increase), % at 7.58 µM; 0.36% of 350,000 active;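 active = mean added fluorescence quench of at least 8% versus neutral control, with both replicates also reaching 8%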;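 also: cells transiently co-express mutant CFTR-F508del with the halide-sensitive YFP; corrector assay measuring rescue of mutant channel to the surface after 24 h compound exposure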
Env fusion inh = inhibitors of HIV Env-mediated cell fusion; HeLa-JRFL Env/CEM21 cell fusion, luciferase; inhibition, % at 12.3 µM; 1.1% of 360,000 active; AID 651610;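 active = mean replicate inhibition score of at least 50 and every replicate individually at or above 50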;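 also: 0% = plate neutral controls and 100% = maraviroc near 300 nM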
Wnt bcat act = activates Wnt/beta-catenin signaling in a reporter cell assay; activator, plate reader; activation, % at 9.35 µM; 1.2% of 300,000 active; AID 743398; in the data active = activation above about 30%, passing the limit was not always enough;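 also: 0% = neutral control wells and 100% = positive control wells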
MITF TRPM1 HTS = activators of MITF-driven TRPM1 promoter activity in SK-MEL-5 cells; SK-MEL-5 TRPM1-promoter luciferase, 24 h; % of positive control, neutral wells = 0; activation, % at 12.5 µM; 0.75% of 300,000 active; AID 588334;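 active = mean activation of at least 80% with every replicate also reaching 80%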;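 also: 0% = neutral control wells and 100% = parthenolide positive control wells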
GSIS activator = GLuc luminescence reporter in INS-1E cells, primary screen for activators of glucose-dependent secretion of insulin; INS-1E GLuc reporter insulin secretion, 2-3 h; activation, % at 16.6 µM; 0.61% of 370,000 active;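 active = lowest replicate activation of at least 40%, so every replicate reaches that level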;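 also: 0% = median of neutral control wells and 100% = median of IBMX positive control wells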
* = called active by the depositor; i = inactive; . = no result given; [ ] = dose if it differs, or a comment. An excerpt weighted towards active compounds, which were near 2.7% of everything screened.

SMILES | F508del corr | Env fusion inh | Wnt bcat act | MITF TRPM1 HTS | GSIS activator
CC(C)C#Cc1ccc([C@@H]2[C@@H](CO)N3C(=O)CN(S(=O)(=O)c4ccccc4)C[C@@H]23)cc1 | 12* | . | . | . | -12
CC(=O)N1CCN(C(=O)c2ccc3oc(CCCc4ccccc4)nc3c2)CC1 | -1 | 10 | 4 | 9 | -9
Cc1ccccc1Cc1c(C)nc2nc(SCC(=O)NCc3ccco3)nn2c1C | . | 16 | . | -5 | .
Cc1noc(C)c1S(=O)(=O)Nc1ccc2c(c1)C(=O)N([C@@H](C)CO)C[C@H](C)[C@@H](CN(C)S(=O)(=O)c1ccc(Cl)cc1)OCCCC[C@H](C)O2 | 1 | 22[16.7 µM] | . | . | -9
Cc1cc(C(=O)NC2CCCCCCC2)ccc1[N+](=O)[O-] | -2 | -55 | 48* | . | 9
O=C(C[C@H]1C=C[C@@H](NC(=O)C2CCC2)[C@@H](CO)O1)Nc1nccs1 | 1 | 4[16.7 µM] | . | . | -6
C[C@@H]1CN([C@@H](C)CO)C(=O)c2cccc(NC(=O)CCCCCC(=O)Nc3ccccc3N)c2O[C@@H]1CN(C)Cc1ccc(Oc2ccccc2)cc1 | 2 | . | . | . | -43
CO[C@H]1CN(C)C(=O)c2ccc(NC(=O)Nc3cccc(Cl)c3)cc2OC[C@H](C)NC[C@H]1C | -2 | -2[16.7 µM] | . | . | -3
O=C1COc2ccc(-c3csc(=Nc4ccc(OC(F)F)cc4)n3CC3CCCO3)cc2N1 (stereo unspecified) | . | 92* | . | -17 | .
C[C@@H]1CN([C@H](C)CO)C(=O)c2cc(C#CCN(C)C)cnc2O[C@H]1CN(C)S(=O)(=O)c1cn(C)cn1 | 2 | -16[16.7 µM] | . | . | 40*
Cc1ccc(S(=O)(=O)Nc2ccc3c(c2)CC(=O)N([C@@H](C)CO)C[C@H](C)[C@H](CN(C)S(=O)(=O)c2cn(C)cn2)O3)cc1 | 0 | 9[16.7 µM] | . | . | 9
CO/N=C\CC(=O)Nc1ccc(F)cc1 | . | -3 | . | . | .
CC=Cc1ccc2n(c1=O)C[C@@H]1[C@@H](CO)[C@H](C(=O)N(C)C)[C@H]2N1CC1CCCC1 (mixture of isomers) | -3 | . | . | . | 0
Cc1c(NS(=O)(=O)c2ccc3c(c2)OCCO3)cccc1-c1nc2cccnc2s1 | -4 | 44* | 0 | . | 9
COCCNC(=S)N/N=C1\CC(C)CC(C)(C)C1 (stereo unspecified) | -1 | -3 | 34* | 2 | 12
O=C(C[C@H]1C=C[C@H](NC(=O)c2ccccc2)[C@@H](CO)O1)NCc1ccc(Oc2ccccc2)cc1 | -3 | 31[16.7 µM] | . | . | 30
CN1C(=O)c2cc(NS(=O)(=O)c3ccccc3Cl)ccc2OC[C@H]2O[C@H](CC(=O)O)CC[C@@H]21 | -1 | 8[16.7 µM] | . | . | -3
COc1cc(C)nc(NC(=S)N(C)C(=O)c2ccccc2)n1 | 1 | 0 | 46* | . | 28
CCOc1ccc(CCNC(=O)COC(=O)c2nc(Cl)ccc2Cl)cc1OCC | 5 | 5 | 2 | -11 | 44*
N#CC(C#N)=C(Nc1ccc(F)cc1)SCc1cccc(Br)c1 | . | 65* | -11 | -63 | -10
O=C(NC1CC1)C1Nc2ccc(OC(F)(F)F)cc2C2C=CCC12 (stereo unspecified) | 4 | -54 | 39* | -8 | -9
C(=N\Nc1nc2ccccc2s1)/c1ccccn1 | 3 | -2 | -12 | . | 11
Cc1c(-c2cccc(Cl)c2)nc2ccccc2c1C(=O)NC1CC1 | 1 | -9 | -1 | -8 | 99*
COc1cc(NC2c3ccccc3C(=O)N2Cc2ccccc2Cl)cc(OC)c1OC (stereo unspecified) | 2 | 50 | 1 | 0 | 10
CO[C@H](CN(C)C(=O)C1CCOCC1)[C@H](C)CN(C(=O)Nc1ccc(F)cc1)[C@@H](C)CO | -1 | . | . | . | 9
SMILES | F508del corr | Env fusion inh | Wnt bcat act | MITF TRPM1 HTS | GSIS activator
CNC[C@@H]1Oc2cc(C#Cc3ccccn3)ccc2S(=O)(=O)N([C@@H](C)CO)C[C@H]1C | 0 | -13[16.7 µM] | . | . | -9
COC(=O)[C@]1(C)N[C@H](CN(C)S(=O)(=O)c2ccc(-c3ccccc3)cc2)[C@@H]2C(=O)N(Cc3ccccc3)C(=O)[C@@H]21 | 1 | 81* | -2 | 3 | -6
COc1cc(SC)ccc1C(=O)Nc1ccc(OCC(=O)N2CCOCC2)cc1 | -3 | -58 | -4 | 83* | 6
C[C@H]1CN([C@@H](C)CO)C(=O)c2cc(N(C)C)ccc2O[C@@H]1CN(C)Cc1ccc(-c2ccccc2)cc1 | 3 | . | . | . | -5
C[C@H]1CN([C@@H](C)CO)S(=O)(=O)c2ccc(-c3ccc(F)cc3)cc2O[C@@H]1CN(C)S(C)(=O)=O | 0 | 16[16.7 µM] | . | . | 5
COc1ccc(-c2cc([N+](=O)[O-])ccc2OCC(=O)N(C)CC(=O)Nc2ccc(C)cc2)cc1 | 3 | 104* | -4 | -15 | -25
